Inconclusive results are not listed. A call without a number means that no potency is given here. Some structures have more than one record in an assay (separate samples or runs), and their calls can disagree. Activity calls are given as the source filed them. Calls follow the shape of the dose curve; as a rule, active = well fitted curve in the direction sought with a large enough effect; inconclusive = small, poorly fitted or top-dose-only effect, or another doubt; inactive = no such curve, though single readings can be large; an effect the other way counts as inactive or inconclusive.
Experiments:
[1] = qHTS to identify inhibitors of the type 1 interferon - major histocompatibility complex class I in skeletal muscle: primary screen against the NCATS Pharmaceutical Collection (AID 1347407); conditions: human skeletal muscle cells, IFN-b-induced MHC-I HiBiT luminescence, 24 h; series mostly up to 45.9 µM;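 also: luminescence of HiBiT knocked into endogenous HLA-B as interferon-induced MHC class I level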
Method in brief: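 Immortalized human myoblasts (C25cl48) with HiBiT knocked into endogenous HLA-B*08:01 were stimulated with 4 ng/ml IFN-beta and treated with compounds (8-point, 1:5, top 46 uM final) for 24 h at 37 C; HiBiT lytic luminescence read.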

[2] = target: Protein phosphatase 1D (Homo sapiens) (UniProt O15297); test: RapidFire Mass Spectrometry qHTS Assay for Modulators of WT P53-Induced Phosphatase 1 (WIP1) (AID 1347424); conditions: WIP1 dephosphorylation of phosphopeptide, RapidFire MS; series mostly up to 63 µM;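 also: amount of dephosphorylated VEPPL-S-QETFS peptide product formed by WIP1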
Method in brief: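 10 nM WIP1 + cpd, 1 h RT; + 2 uM VEPPL-pS-QETFS, 5 min RT; stop 0.5% formic acid; labelled product standard 1 uM; RapidFire MS. Buffer 50 mM Tris pH 7.5, 30 mM MgCl2, 1 mM TCEP.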

[3] = Primary qHTS for inhibitors of La Crosse Virus (LACV) - induced cell death in SH-SY5Y cells (AID 1508616); conditions: SH-SY5Y LACV cytopathicity rescue, ATP luminescence, 6 d; series mostly up to 4.29 µM; also: potency is read from the fitted curve at half-maximal effect;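 as to activity change: top concentration of the series differs between compounds; higher means more rescue of cells from virus-induced death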
Method in brief: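 SH-SY5Y cells (6000/well) plated 24 h, then given compounds by pin transfer and LACV at 0.01 MOI for 6 days at 37C. Viability measured by ATPLite luminescence, normalized to infected DMSO and uninfected DMSO.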

[4] = qHTS to identify inhibitors of the type 1 interferon - major histocompatibility complex class I in skeletal muscle: primary screen against the NCATS Mechanism Interrogation Plate v5.0 (MIPE) Libary (AID 1347411); conditions: iHSKM cells + IFN-b, HiBiT-tagged MHC-I luminescence, 24 h; series mostly up to 45.8 µM; also: nearly all actives have a fitted effect of over 65% in size; also: potency is read from the fitted curve at half-maximal effect
Method in brief: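 Immortalized human myoblasts (C25cl48) with HiBit knocked into endogenous HLA-B*08:01 were stimulated with 4 ng/ml IFN-beta and given compounds in 11-point 1:3 titration from 46 uM. After 24 h at 37 C, lytic HiBiT luminescence was read.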

[5] = target: Protein phosphatase 1D (Homo sapiens) (UniProt O15297); test: Rhodamine-PBP qHTS Assay for Modulators of WT P53-Induced Phosphatase 1 (WIP1) (AID 1347425); conditions: recombinant WIP1, Rhodamine-PBP phosphate fluorescence, real-time; series mostly up to 57.5 µM
Method in brief: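 Steps: enzyme with Rh-PBP sensor and compounds, room-temperature incubation of 1 hr, baseline read, addition of VEPPL-pS-QETFS (10 uM final), kinetic fluorescence reads at 525/598 nm. Activity equals final minus baseline signal.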

[6] = Validation qHTS assay for inhibitors of Activation Induced Cytidine Deaminase (AID): UDG Counterscreen signal (AID 1347427); conditions: biochemical UDG counterscreen, fluorescence signal; series mostly up to 115 µM
Method in brief: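 Counterscreen read of UDG activity (2 U/mL, 4/3x) in the FRET deamination format with AID (1 uM, 4/3x), DJC20/DJC23 substrates (250 nM, 4x), 4 h at room temperature. NaOH stop, fluorescence at 560 ex/665 em.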

[7] = target: Single-stranded DNA cytosine deaminase (Homo sapiens) (UniProt Q9GZX7); test: Validation qHTS assay for inhibitors of Activation Induced Cytidine Deaminase (AID): AID signal (AID 1347429); conditions: Recombinant AID, FRET ssDNA deamination with UDG, fluorescence; series mostly up to 115 µM
Method in brief: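 FRET deamination assay: 1 uM AID (4/3x stock) with UDG, compound up to 114 uM, then 250 nM DJC20/DJC23 substrate (4x stock) for 4 hr at room temperature. NaOH added, 30 min; fluorescence read 540/590 nm.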

[8] = target: Calcium and integrin-binding protein 1 (Homo sapiens) (UniProt Q99828); test: Validation qHTS for Identification of Calcium Integrin Binding protein 1 (CIB1) Competitor (AID 1508618); conditions: CIB1-GST / FITC-alphaIIb peptide fluorescence polarization; series mostly up to 114 µM
Method in brief: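 In this qHTS validation, the LOPAC set (up to 114 uM) was tested for blocking CIB1 binding to a fluorescein-tagged alphaIIb peptide, with FP detection at 480/540 nm.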

[9] = target: Calcium and integrin-binding protein 1 (Homo sapiens) (UniProt Q99828); test: Confirmatory qHTS for Identification of Calcium Integrin Binding Protein 1 (CIB1) Competitor (AID 1508617); conditions: CIB1 binding competition assay, biochemical qHTS; series mostly up to 114 µM; also: nearly all actives have a fitted effect of over 65% in size; also: potency is read from the fitted curve at half-maximal effect
Method in brief: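 Binding competition between test compounds and fluorescent alphaIIb peptide for 1 uM CIB1-GST is monitored by FP at 480/540 nm. Final compound range is up to 114 uM; unlabeled peptide serves as reference competitor.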

Calcium and integrin-binding protein 1 (Homo sapiens), sequence (Q99828 whole entry, looked up): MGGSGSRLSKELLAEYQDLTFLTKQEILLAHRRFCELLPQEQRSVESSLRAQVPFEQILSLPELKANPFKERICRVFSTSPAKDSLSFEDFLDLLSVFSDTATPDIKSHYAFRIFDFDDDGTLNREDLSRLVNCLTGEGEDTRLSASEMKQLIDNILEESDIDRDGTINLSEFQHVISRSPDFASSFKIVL
Single-stranded DNA cytosine deaminase (Homo sapiens), sequence (Q9GZX7 whole entry, looked up): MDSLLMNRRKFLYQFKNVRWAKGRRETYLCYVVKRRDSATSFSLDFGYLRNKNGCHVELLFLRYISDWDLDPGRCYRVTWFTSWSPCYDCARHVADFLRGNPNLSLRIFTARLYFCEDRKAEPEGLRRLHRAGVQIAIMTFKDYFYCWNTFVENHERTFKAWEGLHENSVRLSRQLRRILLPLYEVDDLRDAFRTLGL
Protein phosphatase 1D (Homo sapiens), sequence (O15297 whole entry, looked up): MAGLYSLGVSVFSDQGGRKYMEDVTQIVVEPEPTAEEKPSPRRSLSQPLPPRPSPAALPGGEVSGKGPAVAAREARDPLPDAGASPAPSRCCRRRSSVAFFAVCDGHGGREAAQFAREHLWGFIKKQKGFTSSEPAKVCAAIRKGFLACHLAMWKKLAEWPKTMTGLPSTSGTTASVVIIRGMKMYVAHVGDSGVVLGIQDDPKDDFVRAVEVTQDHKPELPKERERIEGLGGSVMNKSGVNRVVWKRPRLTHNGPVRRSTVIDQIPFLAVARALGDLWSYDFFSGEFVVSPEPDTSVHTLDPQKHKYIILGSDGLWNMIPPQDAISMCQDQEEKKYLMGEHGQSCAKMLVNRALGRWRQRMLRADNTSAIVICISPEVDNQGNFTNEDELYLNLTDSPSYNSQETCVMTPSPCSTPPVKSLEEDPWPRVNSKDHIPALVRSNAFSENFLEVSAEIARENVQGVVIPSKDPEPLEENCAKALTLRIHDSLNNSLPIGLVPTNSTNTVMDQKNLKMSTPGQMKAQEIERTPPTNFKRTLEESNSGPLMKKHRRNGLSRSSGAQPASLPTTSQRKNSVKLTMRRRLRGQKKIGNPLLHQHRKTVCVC

## CN(c1nccc(=O)[nH]1)C1CCN(c2nc3ccccc3n2Cc2ccc(F)cc2)CC1
[1]
  Potency: inactive
[2]
  Potency: inactive
[3]
  Potency: inactive

## CN(C)[C@@H](CCOc1cccc2ccccc12)c1ccccc1
[1]
  Potency: inactive
[2]
  Potency: inactive
[3]
  Potency: inactive

## CCOC(=O)C1=C[C@@H](OC(CC)CC)[C@H](NC(C)=O)[C@@H](N)C1
[4]
  Potency: inactive

## CCOc1cc(CC(=O)N[C@@H](CC(C)C)c2ccccc2N2CCCCC2)ccc1C(=O)O
[4]
  Potency: inactive

## Clc1ccc(C(Cn2ccnc2)OCc2ccsc2Cl)c(Cl)c1 (stereo unspecified)
[4]
  Potency: inactive
[2]
  Potency: inactive
[5]
  outcome: inactive
[3]
  Potency: inactive

## O=C(NOCC1CC1)c1ccc(F)c(F)c1Nc1ccc(I)cc1Cl
[4]
  Potency: inactive
[2]
  Potency: inactive
[3]
  Potency: inactive

## C=CCc1cc(OC)c(O)c(C(=O)NCCO)c1
[1]
  Potency: inactive
[2]
  Potency: inactive
[3]
  Potency: inactive

## Nc1ccn([C@@H]2O[C@H](CO)[C@@H](O)C2O)c(=O)n1 (stereo partly specified)
[4]
  Potency: inactive
[6]
  Potency: inactive
[7]
  outcome: inactive
[3]
  Potency: 0.316 µM (active)

## CCc1nc(N)nc(N)c1-c1ccc(Cl)cc1
[4]
  Potency: inactive
[2]
  Potency: inactive
[3]
  Potency: inactive

## CCCCCCCCCCCCCCCCCCCCCCO
[4]
  Potency: inactive

## O=P(O)(O)C(O)(Cn1ccnc1)P(=O)(O)O
[4]
  activity change, negative = inhibition: 2.74% [at 5.1 µM] (inactive)

## O=C(O)c1cccnc1Nc1cccc(C(F)(F)F)c1
[1]
  Potency: inactive
[6]
  Potency: inactive
[7]
  outcome: inactive
[3]
  Potency: inactive
[8]
  outcome: inactive

## O=c1ccc2ccc(O)c(O)c2o1
[6]
  Potency: inactive
[7]
  outcome: inactive
[3]
  Potency: inactive

## CCOC(=O)C1=C(O)C(=O)N(Cc2ccccc2)C1
[4]
  Potency: inactive
[8]
  outcome: inactive

## CC1(C)CCC(C)(C)c2cc(NC(=O)c3ccc(C(=O)O)cc3)ccc21
[4]
  Potency: inactive
[3]
  Potency: inactive

## COC(=O)C1=C(C)NC(C)=C(C(=O)OCCCN2CCC(c3ccccc3)(c3ccccc3)CC2)C1c1cccc([N+](=O)[O-])c1 (stereo unspecified)
[2]
  Potency: inactive
[5]
  outcome: inactive
[3]
  Potency: inactive

## C[C@H](Cc1ccc(O)c(O)c1)[C@@H](C)Cc1ccc(O)c(O)c1
[4]
  Potency: inactive
[7]
  outcome: inactive
[3]
  Potency: 1 µM (active)
[8]
  outcome: inactive

## Cc1nc(Nc2ncc(C(=O)Nc3c(C)cccc3Cl)s2)cc(N2CCN(CCO)CC2)n1
[2]
  Potency: inactive
[3]
  Potency: inactive

## CN(C)CCCC1(c2ccc(F)cc2)OCc2cc(C#N)ccc21 (stereo unspecified)
[6]
  Potency: inactive
[7]
  outcome: inactive
[3]
  Potency: inactive
[8]
  outcome: inactive

## CC1(C)C(=O)N(CCN2CCC(C(=O)c3ccc(F)cc3)CC2)c2ccccc21
[6]
  Potency: inactive
[7]
  outcome: inactive
[3]
  Potency: inactive
[8]
  outcome: inactive

## CCN(CC)C(=S)SSC(=S)N(CC)CC
[2]
  Potency: inactive
[5]
  outcome: inactive
[6]
  Potency: inactive
[7]
  outcome: inactive
[3]
  Potency: inactive
[9]
  Potency: 14.1 µM (active) and inactive
[8]
  outcome: inactive

## OC(CN1CCN(c2cccc(Cl)c2)CC1)C(c1ccccc1)c1ccccc1 (stereo unspecified)
[6]
  Potency: inactive
[7]
  outcome: inactive
[3]
  Potency: inactive

## Nc1nc(N)c(N=O)c(OCC2CCCCC2)n1
[4]
  Potency: inactive
[6]
  Potency: inactive
[7]
  outcome: inactive
[3]
  Potency: inactive
[8]
  outcome: inactive

## Nc1nc(OCc2ccccc2)c2[nH]cnc2n1
[4]
  Potency: inactive
[6]
  Potency: inactive
[7]
  outcome: inactive
[3]
  Potency: inactive
[8]
  outcome: inactive

## Clc1ccc2c(N3CCN(CCCN4CCN(c5ccnc6cc(Cl)ccc56)CC4)CC3)ccnc2c1
[4]
  Potency: inactive
[8]
  outcome: inactive

## CC(=O)N1CCN(c2ccc(OC[C@H]3CO[C@](Cn4ccnc4)(c4ccc(Cl)cc4Cl)O3)cc2)CC1
[4]
  Potency: inactive
[6]
  Potency: inactive
[7]
  outcome: inactive
[3]
  Potency: inactive
[8]
  outcome: inactive

## Cc1ccc(Nc2nccc(N(C)c3ccc4c(C)n(C)nc4c3)n2)cc1S(N)(=O)=O
[2]
  Potency: inactive
[5]
  outcome: inactive
[3]
  Potency: inactive

## O=C1c2ccccc2-c2n[nH]c3cccc1c23
[4]
  Potency: 16.5 µM (active)
[6]
  Potency: inactive
[3]
  Potency: inactive

## COc1ccccc1N1CCN(CCN(C(=O)C2CCCCC2)c2ccccn2)CC1
[4]
  Potency: inactive
[6]
  Potency: inactive
[7]
  outcome: inactive
[3]
  Potency: inactive
[8]
  outcome: inactive

## Cc1ccc(NC(=O)c2ccc(CN3CCN(C)CC3)cc2)cc1Nc1nccc(-c2cccnc2)n1
[2]
  Potency: inactive
[3]
  Potency: inactive

## O=Nc1c(-c2c(O)[nH]c3cc(Br)ccc23)[nH]c2ccccc12
[4]
  Potency: 14.7 µM (active)
[6]
  Potency: inactive
[7]
  outcome: inactive
[8]
  outcome: inactive

## Oc1ccc(-c2nc(-c3ccc(F)cc3)c(-c3ccncc3)[nH]2)cc1
[4]
  Potency: inactive
[6]
  Potency: inactive
[7]
  outcome: inactive
[3]
  Potency: inactive
[8]
  outcome: inactive

## CC(=O)Nc1ccc(O)cc1
[2]
  Potency: inactive

## O=C(CCc1ccc(O)cc1)c1c(O)cc(O)cc1O
[6]
  Potency: inactive
[7]
  outcome: inactive
[3]
  Potency: inactive
[8]
  outcome: inactive

## CC(C)c1ccc2c(c1)c(SC(C)(C)C)c(CC(C)(C)C(=O)O)n2Cc1ccc(Cl)cc1
[6]
  Potency: inactive
[7]
  outcome: inactive

## Cc1cc(Cl)ccc1OCCCC(=O)NO
[4]
  Potency: inactive
[8]
  outcome: inactive

## C[C@@H](c1ncncc1F)[C@](O)(Cn1cncn1)c1ccc(F)cc1F
[4]
  Potency: inactive
[8]
  outcome: inactive

## CN(C)c1ccc2nc3ccc(=[N+](C)C)cc-3sc2c1
[4]
  Potency: 18.6 µM (active)
[3]
  Potency: inactive

## Cc1cccc(C#Cc2ccccc2)n1
[6]
  Potency: inactive
[7]
  outcome: inactive
[3]
  Potency: inactive
[8]
  outcome: inactive

## COc1cc(C(C)=O)ccc1OCCCN1CCC(c2noc3cc(F)ccc23)CC1
[2]
  Potency: inactive
[5]
  outcome: inactive
[3]
  Potency: inactive

## CN1C(C(=O)Nc2ccccn2)=C(O)c2sccc2S1(=O)=O
[2]
  Potency: inactive
[5]
  outcome: inactive
[3]
  Potency: inactive

## Oc1ccc2ccccc2c1SSc1c(O)ccc2ccccc12
[7]
  outcome: inactive
[3]
  Potency: inactive

## O=C1NC(=O)C(c2ccccc2[N+](=O)[O-])=C1Nc1ccc(O)c(Cl)c1
[6]
  Potency: inactive
[7]
  outcome: inactive
[3]
  Potency: inactive

## COC(=O)C1=C(C)NC(C)=C(C(=O)OC(C)C)C1c1cccc2nonc12 (stereo unspecified)
[2]
  Potency: inactive
[5]
  outcome: inactive
[3]
  Potency: inactive

## NC(=NCc1ccccc1)NC(=O)c1nc(Cl)c(N)nc1N
[6]
  Potency: inactive
[7]
  outcome: inactive
[3]
  Potency: inactive
[8]
  outcome: inactive

## CN(C)C(=O)[C@H](O)[C@H](Cc1ccccc1)NC(=O)c1cc2cc(Cl)ccc2[nH]1
[4]
  Potency: inactive
[8]
  outcome: inactive

## O=c1c(O)c(-c2cc(O)c(O)c(O)c2)oc2cc(O)cc(O)c12
[4]
  Potency: inactive
[6]
  Potency: inactive
[7]
  outcome: inactive
[3]
  Potency: inactive
[8]
  outcome: inactive

## Cc1cccc(-c2[nH]ncc2-c2ccc3ncccc3n2)n1
[4]
  Potency: inactive
[8]
  outcome: inactive

## CC[C@]1(O)C[C@H]2CN(CCc3c([nH]c4ccccc34)[C@@](C(=O)OC)(c3cc4c(cc3OC)N(C=O)[C@H]3[C@@](O)(C(=O)OC)[C@H](OC(C)=O)[C@]5(CC)C=CCN6CC[C@]43[C@@H]65)C2)C1
[2]
  Potency: inactive
[3]
  Potency: 0.1 µM (active)
